The results in this text go back to PubChem BioAssay (NCI).

The panel holds about 83,000 compounds, 20% with a hit somewhere; the sample as a whole holds those more often.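 Single-dose data. Exposure time 48 hours. Values below 10 considered active.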 Values without a mark were called inactive. Active and inactive are the calls of the source.

Test systems include NCI-H23 lung; NCI-H226 lung; NCI-H322M lung; HOP-62 NSCLC; NCI-H460 lung; HOP-92 NSCLC; NCI-H522 lung; A549/ATCC NSCLC; 786-0 renal; COLO 205 colon; DU-145 prostate; K-562 leukemia; MALME-3M melanoma; MDA-MB-231 breast; RXF 393 renal; SF-268 CNS; SF-295 CNS; SF-539 CNS; UACC-257 melanoma; M14 melanoma.
What all share (test): NCI-60 one-dose screen, 48 h (100 = growth as untreated, 0 = no growth, -100 = all killed)
What all share (details): 10 µM unless noted

Take `Cc1ccc([C@H]2C(C(=O)c3ccc(Cl)cc3)C3(N[C@@H]2c2ccccc2)C(=O)Nc2ccc(Cl)cc23)cc1` (stereo not given in full): the growth with NCI-H23 lung is 52.8%; with NCI-H226 lung, 61.4%; with NCI-H322M lung, 67.4%; in the test with HOP-62 NSCLC it was 65.1%; in the test on NCI-H460 lung, 39.7%; in the test with HOP-92 NSCLC, 16.6%. Further, the growth in the test on NCI-H522 lung is 43.9%; in the test with A549/ATCC NSCLC it was 33.2%; in the test on 786-0 renal, 39.1%; with COLO 205 colon it was 44.5%; with DU-145 prostate it was 71.8%; in the test with K-562 leukemia it was 22.2%. For the same compound, the growth with MALME-3M melanoma was 87.2%; in the test on MDA-MB-231 breast it was 50.7%; in the test with RXF 393 renal, 27%; with SF-268 CNS it was 55.8%; in the test with SF-295 CNS, 48.2%; with SF-539 CNS, 77%. Moreover, the growth with UACC-257 melanoma was 69.8%; with M14 melanoma it was 44.8%.

For the compound `C=C1CC[C@@H]2[C@]3(C)COC(c4ccccc4)O[C@@H]3CC[C@@]2(C)[C@@H]1C/C=C1/C(=O)OCC1OC(C)=O` (stereo not given in full), the growth is -18.5% (active) in the test with NCI-H23 lung; -79.8% (active) in the test with NCI-H226 lung; 62.1% with NCI-H322M lung; -27.7% (active) in the test with HOP-62 NSCLC; 15.1% in the test with NCI-H460 lung; -36.3% (active) in the test on HOP-92 NSCLC. In addition, the growth in the test with NCI-H522 lung is -90.2% (active); in the test with A549/ATCC NSCLC it was 9.46% (active); in the test with 786-0 renal it was -95.6% (active); with COLO 205 colon, -76.4% (active); in the test with DU-145 prostate, 22.5%; in the test on K-562 leukemia, -39.6% (active). In addition, the growth in the test with MALME-3M melanoma was -54.8% (active); in the test with MDA-MB-231 breast, -83.1% (active); in the test on RXF 393 renal, -87.7% (active); with SF-268 CNS, 35.1%; in the test with SF-295 CNS, -4.5% (active); with SF-539 CNS, -100% (active). Also, the growth with UACC-257 melanoma is -49.6% (active); in the test on M14 melanoma, -86.9% (active).

Take `O=c1[nH]c2ccccc2cc1CSc1nccc(-c2ccc3ccccc3c2)n1`: the growth in the test with NCI-H23 lung was 77.8%; with NCI-H226 lung, 70.4%; in the test on NCI-H322M lung, 96%; in the test on HOP-62 NSCLC, 71.5%; with NCI-H460 lung, 77%; with HOP-92 NSCLC it was 68.5%. For the same compound, the growth was 49.6% in the test with NCI-H522 lung; 56.8% in the test with A549/ATCC NSCLC; 78.3% with 786-0 renal; 83.3% with COLO 205 colon; 81% in the test with DU-145 prostate; 10.1% in the test on K-562 leukemia. Moreover, the growth in the test with MALME-3M melanoma is 86.3%; with MDA-MB-231 breast, 58.2%; in the test on RXF 393 renal, 59.1%; in the test with SF-268 CNS, 85.4%; in the test with SF-295 CNS, 70.8%; in the test with SF-539 CNS, 71.2%. In addition, the growth in the test with UACC-257 melanoma is 99.3%; in the test with M14 melanoma, 56.1%.

As to `COc1ccc2[nH]cc(-c3nc(N)nnc3-c3cn(C)c4ncccc34)c2c1`, the growth was 69.9% in the test on NCI-H23 lung; 66.4% in the test on NCI-H226 lung; 69.6% in the test with NCI-H322M lung; 62.4% in the test on HOP-62 NSCLC; 25% with NCI-H460 lung; 81.2% in the test on HOP-92 NSCLC. Further, the growth is 34.3% with NCI-H522 lung; 51.2% in the test with A549/ATCC NSCLC; 64.2% with 786-0 renal; 44.5% in the test on COLO 205 colon; 83.9% with DU-145 prostate; 21.6% in the test with K-562 leukemia. Further, the growth is 37.6% in the test with MALME-3M melanoma; 43.4% in the test on MDA-MB-231 breast; 81.5% in the test on RXF 393 renal; 75.8% in the test on SF-268 CNS; 39.9% in the test with SF-295 CNS; 50.2% in the test on SF-539 CNS. For the same compound, the figures for the growth in the test with UACC-257 melanoma and in the test on M14 melanoma were 72.9% and 33.2%, respectively.

Turning to `C=CC[N+](C)(C)CCn1c2ccccc2c2nc3cc(C)c(C)cc3nc21`, the growth in the test on NCI-H23 lung was 70.5%; in the test on NCI-H226 lung, 92.5%; with NCI-H322M lung, 102%; in the test with HOP-62 NSCLC it was 96.3%; in the test on NCI-H460 lung, 104%; in the test on HOP-92 NSCLC it was 111%. In addition, the growth was 51.5% in the test with NCI-H522 lung; 106% with A549/ATCC NSCLC; 89% with 786-0 renal; 88.6% with COLO 205 colon; 105% in the test with DU-145 prostate; 75.7% in the test with K-562 leukemia. Further, the growth is 57.1% in the test on MALME-3M melanoma; 105% with MDA-MB-231 breast; 89.2% with RXF 393 renal; 56.1% with SF-268 CNS; 99.6% with SF-295 CNS; 56.8% with SF-539 CNS. The growth in the test with UACC-257 melanoma was 86%; with M14 melanoma it was 96.2%.

Consider `Cn1cc(-c2nc(N)nnc2-c2c[nH]c3ccc(Br)cc23)c2cccnc21`, for which the growth is 65.5% in the test with NCI-H23 lung; 87.1% in the test with NCI-H226 lung; 63.3% with NCI-H322M lung; 53.2% in the test with HOP-62 NSCLC; 32.8% in the test on NCI-H460 lung; 94.1% in the test with HOP-92 NSCLC. Further, the growth in the test with NCI-H522 lung was 31.8%; with A549/ATCC NSCLC, 56.7%; in the test on 786-0 renal it was 37.1%; in the test on COLO 205 colon it was 44.5%; in the test with DU-145 prostate it was 59.7%; in the test with K-562 leukemia, 24.5%. Besides, the growth in the test with MALME-3M melanoma is 57%; in the test on MDA-MB-231 breast, 63.1%; in the test on RXF 393 renal, 63.9%; with SF-268 CNS it was 66.7%; in the test on SF-295 CNS it was 18.1%; in the test with SF-539 CNS, 20.1%. In addition, the growth with UACC-257 melanoma was 81.3%; in the test with M14 melanoma it was 33.9%.

Regarding `COc1ccc(C(=O)/C=C/c2ccc(OCc3ccccc3)c(OC)c2)cc1OC`, the growth in the test with NCI-H23 lung was 27.1%; in the test on NCI-H226 lung it was 79.1%; in the test with NCI-H322M lung it was 15.7%; in the test with HOP-62 NSCLC, 35.3%; in the test with NCI-H460 lung it was 5.57% (active); in the test with HOP-92 NSCLC it was 38.3%. For the same compound, the growth in the test on NCI-H522 lung is 11.3%; in the test on A549/ATCC NSCLC, 14.4%; with 786-0 renal, 35.9%; with COLO 205 colon, 51.5%; with DU-145 prostate it was 7.25% (active); in the test on K-562 leukemia, 10.5%. Moreover, the growth with MALME-3M melanoma was 71.5%; in the test on MDA-MB-231 breast, 13%; with RXF 393 renal it was 24.2%; in the test on SF-268 CNS it was 32.6%; in the test on SF-295 CNS, 25.8%; in the test with SF-539 CNS it was -37.9% (active). Besides, the growth with UACC-257 melanoma is 58.9%; in the test with M14 melanoma it was 62.3%.

Take `CC(=O)OC[C@@]1(C)C2CC[C@]3(C)C(CC=C4C5CC(C)(C)CC[C@]5(C(=O)Nc5ccc(F)cc5)CC[C@]43C)[C@@]2(C)C[C@@H](OC(C)=O)[C@@H]1OC(C)=O` (stereo not given in full): the growth in the test on NCI-H23 lung was 45.6%; in the test on NCI-H226 lung, 47.7%; with NCI-H322M lung, 60.3%; in the test with HOP-62 NSCLC, 41.3%; in the test with NCI-H460 lung, 11.5%; with HOP-92 NSCLC it was 54.2%. For the same compound, the growth was 49.5% in the test with NCI-H522 lung; 40.6% in the test with A549/ATCC NSCLC; 59% with 786-0 renal; 43.1% in the test with COLO 205 colon; 47.4% in the test on DU-145 prostate; 22.4% with K-562 leukemia. The growth is 58.2% with MALME-3M melanoma; 65.5% in the test with MDA-MB-231 breast; 87.4% in the test with RXF 393 renal; 57.4% with SF-268 CNS; 23.4% in the test with SF-295 CNS; 40.2% with SF-539 CNS. Further, the growth with UACC-257 melanoma is 26.8%; with M14 melanoma it was 48.1%.
